# Screening data as filed in PubChem.
# Shown are actives, neighbours in structure and some others; about 5.7% of the full set was active somewhere.
# HP1b binding inh: inhibitors of HP1-beta chromodomain binding to methylated histone tails; 390,000 tested, 0.56% active; P83916; AlphaScreen HP1-beta / biotin-H3K9me3 peptide binding; Potency, µM (series often up to 114 µM), most hits filed as inhibitors; further: nearly all actives have a fitted effect of over 70% in size
#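 HP1-beta protein (50 nM final) preincubated 30 min at room temperature with biotinylated H3(1-18)K9me3 peptide (50 nM) in PBS pH 7.4, 0.01% Tween-20, then compound added for 30 min. AlphaScreen streptavidin donor/nickel chelate acceptor beads (10 ug/mL final), 30 min dark, luminescence read.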
# PI5P4K alpha inh: blocks human PI5P4K alpha kinase activity | max response, % | P48426 | AID 652105 | 330,000 tested, 1.2% active | PI5P4Kalpha enzyme, ADP-Glo luminescence, 60 min; active compounds read low; active means max response of -50% or lower; inconclusive means between -30% and -50%; inactive means -30% or higher; further: value at the top dose of about 77 µM
#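 Enzyme plus substrate dispensed, test compounds pinned in, then ATP (5 microM final) added. After 60 min at RT, ADP-Glo reagent 1 for 45 min and reagent 2 for 30 min preceded luminescence imaging.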
# BAZ2B inh: inhibitors of human BAZ2B bromodomain; AID 504333; Q9UIF8; Potency, µM (titrated, usually from 114 µM), most hits filed as inhibitors; AlphaScreen BAZ2B-H3K14Ac peptide displacement; 360,000 tested, 4.4% active; further: nearly all actives have a fitted effect of over 60% in size
#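 Compounds, titrated to a top concentration of 110 uM, were incubated 30 min at room temperature with preformed BAZ2B/acetyl-K14 H3 peptide complex (50 nM each). Proximity signal was measured by AlphaScreen after 20 min with beads.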
# JMJD2A Tudor inh: blocks the human JMJD2A Tudor domain; O75164; AlphaScreen JMJD2A-Tudor / H3K4me3 peptide binding; Potency, µM (titrated, usually from 114 µM), hits mostly inhibitors; 390,000 tested, 4.4% active; AID 504339; further: nearly all actives have a fitted effect of over 50% in size
# L3MBTL1 inh: blocks human L3MBTL1; Q9Y468; AlphaScreen L3MBTL1–H3K9me1 peptide binding; Potency, µM (highest dose often 57.1 µM), hits mostly inhibitors; 230,000 tested, 0.66% active; further: nearly all actives have a fitted effect of over 60% in size
#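 AlphaScreen proximity signal between nickel-chelate acceptor and streptavidin donor beads (final 10 ug/mL) reports binding of 50 nM L3MBTL1 to 75 nM biotin-H3 K9me1 peptide; complex incubated with compounds 30 min at room temperature; cefsulodin titration as control.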
# JMJD2E inh: inhibitors of human JMJD2E histone demethylase | B2RXH2 | JMJD2E catalytic domain, FDH-coupled NADH fluorescence (FDH is formaldehyde dehydrogenase) | Potency, µM (doses to about 57.1 µM), most hits filed as inhibitors | 230,000 tested, 1.6% active; active means well fitted inhibition curve with a large enough effect, not every such curve was filed as active; inconclusive means small, poorly fitted or top-dose-only effect, or another doubt; inactive means no such curve, though single readings can be large or run the other way; further: nearly all actives have a fitted effect of over 50% in size
# ADP-Glo counter: counter-screen for PI5P4K inhibitors: ADP-Glo detection interference, no enzyme. ADP-Glo detection counter-screen, luciferase luminescence, no enzyme. AID 743285. Potency, µM (doses to about 76.9 µM), usual class: inhibitors. 1,100 tested, under 10 active. shares compounds with PI5P4K alpha inh
# Numbers stand for hits; i = inactive; ? = inconclusive; nt = no result given; [ ] = dose if it differs, or a comment. Unless noted, the call rests on the fitted dose curve; in most records, active means well fitted curve in the direction sought with a large enough effect; inconclusive means small, poorly fitted or top-dose-only effect, or another doubt; inactive means no such curve, though single readings can be large; an effect the other way counts as inactive or inconclusive.
SMILES,HP1b binding inh,PI5P4K alpha inh,BAZ2B inh,JMJD2A Tudor inh,L3MBTL1 inh,JMJD2E inh,ADP-Glo counter
CN(C)C(=S)NCc1ccccc1,i,-54.4,i,25.1µM,i,i,i
COc1cc2c(O)c3c(c(-c4ccc5c(c4)OCO5)c2cc1OC)C(=O)OC3,i,nt,i,i,i,?,nt
O=[S+]([O-])(c1ccc2c(c1)OCCO2)N1CCN([S+](=O)([O-])c2ccc(F)cc2Cl)CC1,nt,nt,nt,i,nt,nt,nt
COc1ccc(NC(=O)CSc2nncn3c2cc2occc23)c(OC)c1,i,nt,i,i,nt,nt,nt
CN(Cc1ccccc1)C(=O)c1cccc(NC(=O)Cc2ccc(NC(=O)C3CCCN(C(=O)C4CCCC4)C3)cc2)c1 (centres undefined),i,i,nt,i,nt,nt,nt
CCOc1ccccc1NC(c1nnc(-c2ccccc2)o1)c1ccc(F)cc1Cl (centres undefined),i,nt,i,i,nt,nt,nt
CCOc1ccccc1N1CSC2=C(C#N)C(c3c(OC)ccc4ccccc34)CC(=O)N2C1 (centres undefined),?,-85,50µM,35µM,i,7.9µM,i
Cc1ccc(C(CC(=O)Nc2ccc(F)c(Cl)c2)N2Cc3ccccc3C2=O)cc1 (centres undefined),i,nt,i,i,nt,nt,nt
O=C(COC(=O)C1CCCCC1)Nc1ccccc1OC(F)F,i,-68,nt,11µM,i,i,i
CC1CCCCC1NC(=O)COC(=O)c1c2c(nc3ccccc13)/C(=C\c1ccco1)CC2 (centres undefined),?,-74.3,nt,44.7µM,nt,nt,i
O=C(CSc1ccccc1)Nc1nnc(COc2ccc(Cl)cc2)s1,?,-53.5,50.1µM,56.2µM,i,i,i
CCc1nnc(NC(=O)c2ccc(S(C)(=O)=O)cc2)s1,i,-53.0,i,i[11.4 µM],i,i,i
Cc1cc(-c2csc(N)n2)c(C)n1CCC(C)C,i,-64.4,?,50.1µM,nt,i,i
Fc1cc(F)cc(Nc2nc(Cl)nc(NC3CCCC3)n2)c1,i,nt,i,i,i,nt,nt
CS(=O)(=O)N1CCN(C/C=C/c2ccccc2)CC1,i,i,i,i,nt,i,nt
O=c1c2cn[nH]c2[nH]c(=S)n1-c1ccccc1Cl,i,i,i,i,nt,?,nt
CC1(C)OC(=O)C2(Cc3cc([N+](=O)[O-])ccc3N3CCCCCC32)C(=O)O1 (centres undefined),i,nt,nt,i,nt,nt,nt
CCOc1ccc(N2CC(C(=O)Nc3nnc(Cc4ccc(OC)cc4)s3)CC2=O)cc1 (centres undefined),i,i,i,i,nt,nt,nt
CC(C)C(=O)Nc1ccccc1N1CCN(S(C)(=O)=O)CC1,i,i,i,i,i,i,i
CCC(=O)Oc1ccc(C(=O)Nc2c[nH]c(=O)[nH]c2=O)cc1,i,-53,i,i,i,i,i
COc1ccc(-c2[nH]c(-c3ccccc3)nc2SCC(=O)Nc2ccc3c(c2)OCCO3)cc1,i,nt,?,?,nt,nt,nt
CC(=O)c1cccc(NC(=O)c2cc(-c3ccco3)nc3ccccc23)c1,i,-51,i,i,nt,nt,i
CCCCOc1ccc(S(=O)(=O)NC(=O)C2(C)CCN2C(=O)CCc2ccccc2)cc1 (centres undefined),nt,-53,nt,nt,nt,nt,i
Cc1ccsc1CN(C)c1ncnc2ccc(-c3ccoc3)cc12,nt,nt,nt,nt,nt,nt,i
Cc1nn(-c2ccccc2)c2nc(=O)n(-c3ccccc3)cc12,?,nt,i,?,i,i,i
SMILES,HP1b binding inh,PI5P4K alpha inh,BAZ2B inh,JMJD2A Tudor inh,L3MBTL1 inh,JMJD2E inh,ADP-Glo counter
COc1ccc(OC)c(S(=O)(=O)NCc2ccc3c(c2)CCN3C(=O)c2cccc(C)c2)c1,i,nt,i,i,nt,nt,nt
COCc1c(C(=O)N2CCc3ccccc32)oc2ccccc12,?,-77,i,i,nt,nt,i
CC(=O)NC(c1cccs1)c1cc([N+](=O)[O-])c2cccnc2c1O (centres undefined),i,-73,4µM,35µM,10µM,8.9µM,i
CCCc1cc(=O)[nH]c(SCC(=O)Nc2sc3c(c2C#N)CCC(C)C3)n1 (centres undefined),i,-54,i,?,i,i,i
Cc1ccc(N2CSC3=C(C#N)C(c4cccs4)CC(=O)N3C2)cc1 (centres undefined),?,-60,?,32µM,nt,?,i
CCOc1cc2c(cc1O)C(=NO)CC1C2CCC2(C)C(O)CCC12 (centres undefined),i,i,nt,i,nt,nt,nt
